A short description of test [1]: NCI Yeast Anticancer Drug Screen. Data for the rad50 strain (AID 155).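 Also: 0% = growth of vehicle-only cultures of the same strain.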 The settings on record: S. cerevisiae rad50 strain growth inhibition, active compounds read high. The method in brief:
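Yeast carrying a defined DNA repair defect were exposed to test compounds, and growth was compared with vehicle-treated controls to give percent inhibition.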

A short description of test [2]: NCI Yeast Anticancer Drug Screen. Data for the mec2-1 strain (AID 157). To be noted: S. cerevisiae mec2-1 strain, active compounds read high. An outline of the steps: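 Compounds were applied to mec2-1 yeast cells. Their growth was then compared with that of vehicle-treated cultures to give growth inhibition.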
The nature of test [3]: NCI Yeast Anticancer Drug Screen. Data for the sgs1 mgt1 strain (AID 161).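 Also: 0% = growth of cultures given vehicle only.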 The settings on record: S. cerevisiae sgs1 mgt1 strain, active compounds read high. An outline of the steps:
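Percent growth inhibition was derived by comparing compound-exposed mutant yeast with vehicle-exposed cultures. The strain carries alterations in DNA damage repair.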

Test [4] in a line: NCI Yeast Anticancer Drug Screen. Data for the cln2 rad14 strain (AID 165).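 Also: 0% = growth equal to vehicle treated cultures.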 To be noted: S. cerevisiae cln2 rad14 strain, active compounds read high. An outline of the steps:
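Strain: cln2 rad14 yeast, altered in cell cycle control and DNA damage repair. Read-out: growth inhibition vs vehicle.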

Test [5] is described as follows: NCI Yeast Anticancer Drug Screen. Data for the bub3 strain (AID 167). To be noted: S. cerevisiae bub3 mutant strain, active compounds read high. An outline of the steps: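 Compounds were applied to a genetically altered yeast strain carrying a cell-cycle control defect. Growth inhibition was scored against vehicle-treated controls.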
Test [6] in a line: NCI Yeast Anticancer Drug Screen. Data for the mlh1 rad18 strain (AID 175). The settings on record: S. cerevisiae mlh1 rad18 strain growth inhibition, active compounds read high. The method in brief: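 A repair-deficient yeast strain is exposed to test compound, and growth is scored relative to vehicle-treated controls.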
The mark [7] stands for this setting: at 5.0 µM (retest, dose inferred, filed as 0.5).
[8] abbreviates: at 50.0 µM (retest, dose inferred, filed as 5.0).

Molecules are shown by their SMILES. The panel holds about 79,000 compounds, 15% with a hit somewhere; the sample as a whole holds those more often. Unmarked numbers belong to inactive results. Active and inactive are the calls of the source. Rule as the data show it: active = growth inhibition above about 70%; inactive = the rest.

Regarding `Cc1ccc(N=P(c2ccccc2)(c2ccccc2)c2ccccc2)cc1.[Br][Hg][Br]`, the growth inhibition was 99% (active) in test [1] (setting [7]); 99% (active) in test [1] (setting [8]); 98.8% (active) in test [1] (at 50.0 µM); 100% (active) in test [2] (setting [7]); 100% (active) in test [2] (setting [8]); 97.6% (active) in test [2] (at 50.0 µM). Besides, the growth inhibition in test [3] (setting [7]) is 99% (active); in test [3] (setting [8]), 99% (active); in test [3] (at 50.0 µM) it was 98% (active); in test [4] (setting [7]), 99% (active); in test [4] (setting [8]) it was 99% (active); in test [4] (at 50.0 µM) it was 98.3% (active). In addition, the growth inhibition is 98% (active) in test [5] (setting [7]); 99% (active) in test [5] (setting [8]); 98.8% (active) in test [5] (at 50.0 µM); 99% (active) in test [6] (setting [7]); 99% (active) in test [6] (setting [8]); 97.1% (active) in test [6] (at 50.0 µM).
`O=c1c2ccccc2[nH]c(=S)n1-c1cccc(C(F)(F)F)c1`: the growth inhibition in test [1] (setting [7]) is 65%; in test [1] (setting [8]), 69%; in test [1] (at 50.0 µM), 72.2% (active); in test [2] (setting [7]) it was 49%; in test [2] (setting [8]), 59%; in test [2] (at 50.0 µM), 76.3% (active). For the same molecule, the growth inhibition in test [3] (setting [7]) was 55%; in test [3] (setting [8]) it was 59%; in test [3] (at 50.0 µM), 77% (active); in test [4] (setting [7]), 52%; in test [4] (setting [8]) it was 48%; in test [4] (at 50.0 µM) it was 61.7%. Besides, the growth inhibition is 71% (active) in test [5] (setting [7]); 77% (active) in test [5] (setting [8]); 77.7% (active) in test [5] (at 50.0 µM); 79% (active) in test [6] (setting [7]); 81% (active) in test [6] (setting [8]); 69.2% in test [6] (at 50.0 µM).
As for `CC(=O)[O][Hg][c]1c(C)c(C)cc(C)c1C`, the growth inhibition in test [1] (setting [7]) is 99% (active); in test [1] (setting [8]), 96% (active); in test [1] (at 50.0 µM) it was 90.1% (active); in test [2] (setting [7]), 100% (active); in test [2] (setting [8]), 98% (active); in test [2] (at 50.0 µM), 91.2% (active). The growth inhibition in test [3] (setting [7]) is 99% (active); in test [3] (setting [8]), 98% (active); in test [3] (at 50.0 µM), 87.7% (active); in test [4] (setting [7]), 99% (active); in test [4] (setting [8]) it was 98% (active); in test [4] (at 50.0 µM), 85.7% (active). The growth inhibition in test [5] (setting [7]) was 99% (active); in test [5] (setting [8]), 97% (active); in test [5] (at 50.0 µM) it was 84.2% (active); in test [6] (setting [7]), 99% (active); in test [6] (setting [8]), 96% (active); in test [6] (at 50.0 µM), 76.2% (active).
On to `NC[CH2][Sn]([c]1ccccc1)([CH]1CCCCC1)[CH]1CCCCC1`, for which the growth inhibition is 99% (active) in test [1] (setting [7]); 98% (active) in test [1] (setting [8]); 99% (active) in test [1] (at 50.0 µM); 100% (active) in test [2] (setting [7]); 99% (active) in test [2] (setting [8]); 98.7% (active) in test [2] (at 50.0 µM). The growth inhibition in test [3] (setting [7]) was 100% (active); in test [3] (setting [8]), 99% (active); in test [3] (at 50.0 µM), 93.3% (active); in test [4] (setting [7]) it was 98% (active); in test [4] (setting [8]), 98% (active); in test [4] (at 50.0 µM), 97.5% (active). For the same molecule, the growth inhibition in test [5] (setting [7]) was 98% (active); in test [5] (setting [8]), 98% (active); in test [5] (at 50.0 µM), 98.5% (active); in test [6] (setting [7]), 100% (active); in test [6] (setting [8]) it was 98% (active); in test [6] (at 50.0 µM) it was 98.9% (active).
Turning to `O=[N+]([O-])c1cc(Cl)ccc1S(=O)(=O)F`, the growth inhibition in test [1] (setting [7]) is 98% (active); in test [1] (setting [8]), 98% (active); in test [1] (at 50.0 µM), 99.7% (active); in test [2] (setting [7]) it was 98% (active); in test [2] (setting [8]), 99% (active); in test [2] (at 50.0 µM), 99.6% (active). The growth inhibition in test [3] (setting [7]) is 99% (active); in test [3] (setting [8]) it was 99% (active); in test [3] (at 50.0 µM), 99.5% (active); in test [4] (setting [7]), 98% (active); in test [4] (setting [8]), 98% (active); in test [4] (at 50.0 µM), 99.2% (active). Besides, the growth inhibition in test [5] (setting [7]) is 98% (active); in test [5] (setting [8]), 98% (active); in test [5] (at 50.0 µM), 99.5% (active); in test [6] (setting [7]) it was 96% (active); in test [6] (setting [8]) it was 98% (active); in test [6] (at 50.0 µM), 99.5% (active).
For `CCCC(=O)O.CCCC(=O)O.CCCC(=O)O.CCCC(=O)O.[Rh].[Rh]`, the growth inhibition is 25% in test [1] (setting [7]); 44% in test [1] (setting [8]); 22% in test [1] (at 50.0 µM); 34% in test [2] (setting [7]); 61% in test [2] (setting [8]); 48.5% in test [2] (at 50.0 µM). The growth inhibition in test [3] (setting [7]) is 28%; in test [3] (setting [8]), 59%; in test [3] (at 50.0 µM), 30.1%; in test [4] (setting [7]), 42%; in test [4] (setting [8]) it was 69%; in test [4] (at 50.0 µM), 43.5%. Besides, the growth inhibition in test [5] (setting [7]) was 37%; in test [5] (setting [8]), 64%; in test [5] (at 50.0 µM) it was 33.7%; in test [6] (setting [7]), 29%; in test [6] (setting [8]) it was 52%; in test [6] (at 50.0 µM) it was 24.1%.
`CCCCCCCCCCCCCC(=O)[O][Hg][c]1ccccc1`: the growth inhibition is 99% (active) in test [1] (setting [7]); 93% (active) in test [1] (setting [8]); 99.5% (active) in test [1] (at 50.0 µM); 100% (active) in test [2] (setting [7]); 99% (active) in test [2] (setting [8]); 99.6% (active) in test [2] (at 50.0 µM). For the same molecule, the growth inhibition in test [3] (setting [7]) was 100% (active); in test [3] (setting [8]), 99% (active); in test [3] (at 50.0 µM) it was 99.6% (active); in test [4] (setting [7]) it was 99% (active); in test [4] (setting [8]), 98% (active); in test [4] (at 50.0 µM) it was 99.6% (active). Further, the growth inhibition in test [5] (setting [7]) was 99% (active); in test [5] (setting [8]), 99% (active); in test [5] (at 50.0 µM) it was 99.5% (active); in test [6] (setting [7]) it was 99% (active); in test [6] (setting [8]) it was 99% (active); in test [6] (at 50.0 µM), 99.6% (active).
As for `[N-]=[N+]=Nc1c([N+](=O)[O-])c(=O)n2c3c(cccc13)CCC2`, the growth inhibition in test [1] (setting [7]) was 46%; in test [1] (setting [8]), 98% (active); in test [1] (at 50.0 µM), 85.5% (active); in test [2] (setting [7]), 26%; in test [2] (setting [8]), 99% (active); in test [2] (at 50.0 µM), 88.8% (active). Further, the growth inhibition in test [3] (setting [7]) is 28%; in test [3] (setting [8]), 99% (active); in test [3] (at 50.0 µM), 92.8% (active); in test [4] (setting [7]), 18%; in test [4] (setting [8]), 84% (active); in test [4] (at 50.0 µM), 90.6% (active). Moreover, the growth inhibition in test [5] (setting [7]) is 37%; in test [5] (setting [8]), 99% (active); in test [5] (at 50.0 µM), 90.5% (active); in test [6] (setting [7]) it was 40%; in test [6] (setting [8]), 98% (active); in test [6] (at 50.0 µM), 90.2% (active).
On to `CC(=O)Nc1ccccc1[As](OC(C)=O)c1ccccc1` (stereo not given), for which the growth inhibition was 18% in test [1] (setting [7]); 97% (active) in test [1] (setting [8]); 99.3% (active) in test [1] (at 50.0 µM); 11% in test [2] (setting [7]); 99% (active) in test [2] (setting [8]); 99.4% (active) in test [2] (at 50.0 µM). Further, the growth inhibition in test [3] (setting [7]) was 28%; in test [3] (setting [8]), 98% (active); in test [3] (at 50.0 µM) it was 99.5% (active); in test [4] (setting [7]), 99% (active); in test [4] (setting [8]), 84% (active); in test [4] (at 50.0 µM) it was 98.7% (active). Besides, the growth inhibition in test [5] (setting [7]) is -3%; in test [5] (setting [8]) it was 99% (active); in test [5] (at 50.0 µM), 99.5% (active); in test [6] (setting [7]), 29%; in test [6] (setting [8]), 98% (active); in test [6] (at 50.0 µM) it was 99% (active).
For the molecule `Nc1nc2ncnc(N)c2nc1-c1ccc(N(CCCl)CCCl)cc1`, the growth inhibition in test [1] (setting [7]) was -2%; in test [1] (setting [8]), 46%; in test [1] (at 50.0 µM), 55.7%; in test [2] (setting [7]), -3%; in test [2] (setting [8]) it was 38%; in test [2] (at 50.0 µM) it was 46%. In addition, the growth inhibition was -3% in test [3] (setting [7]); 54% in test [3] (setting [8]); 85.4% (active) in test [3] (at 50.0 µM); 6% in test [4] (setting [7]); 18% in test [4] (setting [8]); 16.4% in test [4] (at 50.0 µM). Besides, the growth inhibition in test [5] (setting [7]) was -1%; in test [5] (setting [8]), 40%; in test [5] (at 50.0 µM), 13.7%; in test [6] (setting [7]), -5%; in test [6] (setting [8]), 35%; in test [6] (at 50.0 µM), 68.8%.
